The source of these data is PubChem BioAssay (EPA / NIEHS).

Inconclusive results are not listed. Where a structure was tested more than once in an assay, its records may differ in their call. Active and inactive are the calls of the source. The calls were made as follows, unless noted: active = hit-call score of the fitted dose curve at least 0.9, where 1 is the maximum; inactive = score below 0.9.

Test [1] can be described thus: BSK_3C_uPAR: BioMAP Diversity Plus: 3C Assay for Urokinase-type plasminogen activator receptor (uPAR) Biomarker Activity (AID 2282998). Particulars: BioMAP 3C HUVEC, uPAR biomarker ELISA; actives raise or lower the signal. In a few lines: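 Human umbilical vein endothelial primary cells were exposed to test chemical for 24 h. Cell-surface uPAR was then quantified by ELISA, and responses were fitted bidirectionally against DMSO as negative control and baseline.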

A short description of test [2]: BSK_3C_VCAM1: BioMAP Diversity Plus: 3C Assay for Vascular cell adhesion molecule 1 (VCAM1) Biomarker Activity (AID 2282999). Particulars: BioMAP 3C HUVEC, VCAM1 ELISA, cytokine-stimulated; actives raise or lower the signal. A digest of the protocol:
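HUVEC primary cells, 24 h compound exposure; VCAM-1 by ELISA; gain/loss of signal fitted bidirectionally vs DMSO baseline.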

The nature of test [3]: BSK_4H_Eotaxin3: BioMAP Diversity Plus: 4H Assay for Eotaxin 3 Biomarker Activity (AID 2283000).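 Also: CCL26 protein level quantified by ELISA in parallel with SRB cytotoxicity check.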 Particulars: primary human endothelial cells (HUVEC); actives raise or lower the signal. In a few lines:
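ELISA quantitation of CCL26 (Eotaxin-3) protein from chemically dosed human vascular endothelial cells at 24 h; increases and decreases both scored relative to DMSO-treated baseline.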

Read-out in test [4]: Interleukin-1 alpha (IL1a), IL1A (gene 3552)
In words: BSK_BE3C_IL1a: BioMAP Diversity Plus: BE3C Assay for Interleukin-1 alpha (IL1a) Biomarker Activity (AID 2283016). The note with it: primary human bronchial epithelial cells; actives raise or lower the signal. In a few lines: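 ELISA read-out of IL-1a from human lung bronchial epithelial primary cells, 24 h post-dose. Gain or loss of signal fitted relative to DMSO negative control.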

Read-out in test [5]: Monocyte Chemoattractant Protein-1 (MCP1), CCL2 (gene 6347)
In words: BSK_4H_MCP1: BioMAP Diversity Plus: 4H Assay for Monocyte Chemoattractant Protein-1 (MCP1) Biomarker Activity (AID 2283018). Particulars: primary human endothelial cells (HUVEC); actives raise or lower the signal. A digest of the protocol:
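HUVEC primary cells, 24 h post-dose, MCP-1 by ELISA. Gain or loss of signal fitted bidirectionally vs DMSO baseline. Cytotoxicity: SRB stain (0.1% after 10% TCA fixation), read 560 nm, parallel cultures.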

Read-out in test [6]: Monokine induced gamma interferon (MIG), CXCL9 (gene 4283)
In words: BSK_3C_MIG: BioMAP Diversity Plus: 3C Assay for Monokine induced gamma interferon (MIG) Biomarker Activity (AID 2283021). Particulars: primary human endothelial cells (HUVEC); actives raise or lower the signal. A digest of the protocol: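 HUVEC, 3C system; 24 h chemical exposure; MIG by ELISA; bidirectional fit vs DMSO baseline.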

A short description of test [7]: BSK_3C_SRB: Viability Assessment in the BioMAP Diversity Plus: 3C Assay (AID 2283023).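 Also: fitted both ways against DMSO so a hit may be signal rise or drop.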 The note with it: primary human endothelial cells (HUVEC). A digest of the protocol: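 Overt cytotoxicity is gauged in parallel confluent HUVEC cultures by SRB total-protein staining at the time of biomarker measurement, 24 h after dosing. Gain or loss of signal is fitted versus DMSO.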

The nature of test [8]: BSK_4H_SRB: Viability Assessment in the BioMAP Diversity Plus: 4H Assay (AID 2283027).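 Also: cells exposed to compound for 24 h before staining.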 Particulars: primary human endothelial cells (HUVEC). A digest of the protocol:
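HUVEC, 24 h post-dose; 10% TCA fix, 0.1% SRB stain, A560 nm. Total protein = overt cytotoxicity, parallel to biomarker read. Bidirectional fit vs DMSO baseline.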

Test [9] in a line: BSK_BE3C_SRB: Viability Assessment in the BioMAP Diversity Plus: BE3C Assay (AID 2283028). The note with it: primary human bronchial epithelial cells. In a few lines:
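SRB total-protein staining (0.1%, after TCA fixation) of chemically dosed human bronchial epithelial primary cells at 24 h; DMSO serves as the negative control for bidirectional curve fitting.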

Read-out in test [10]: Monokine induced gamma interferon (MIG), CXCL9 (gene 4283)
In words: BSK_BE3C_MIG: BioMAP Diversity Plus: BE3C Assay for Monokine induced gamma interferon (MIG) Biomarker Activity (AID 2283035).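 Also: MIG protein measured by ELISA in BE3C cultures after 24 h of dosing.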 The note with it: primary human bronchial epithelial cells; actives raise or lower the signal. A digest of the protocol:
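Dose cells (human primary bronchial epithelial), incubate 24 h, quantify MIG by ELISA, then fit concentration–response in both directions relative to DMSO control.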

Read-out in test [11]: Plasminogen activator inhibitor-1 (PAI1), SERPINE1 (gene 5054)
Briefly: BSK_BE3C_PAI1: BioMAP Diversity Plus: BE3C Assay for Plasminogen activator inhibitor-1 (PAI1) Biomarker Activity (AID 2283037). Particulars: primary human bronchial epithelial cells; actives raise or lower the signal. In a few lines:
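ELISA read-out of PAI-1 from human bronchial epithelial primary cells, 24 h post-dosing; bidirectional curve fit vs DMSO baseline, gain or loss of signal scored.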

Read-out in test [12]: Tissue plasminogen activator (tPA), PLAT (gene 5327)
Briefly: BSK_BE3C_tPA: BioMAP Diversity Plus: BE3C Assay for Tissue plasminogen activator (tPA) Biomarker Activity (AID 2283041).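 Also: tPA level quantified by ELISA one day after compound addition.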 Particulars: primary human bronchial epithelial cells; actives raise or lower the signal. In a few lines: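 ELISA read-out of tPA on human primary bronchial epithelial cells, 24 h post-dosing; bidirectional fit vs DMSO negative control/baseline.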

Read-out in test [13]: Macrophage colony-stimulating factor (MCSF), CSF1 (gene 1435)
Briefly: BSK_LPS_MCSF: BioMAP Diversity Plus: LPS Assay for Macrophage colony-stimulating factor (MCSF) Biomarker Activity (AID 2283083). Particulars: primary human HUVEC with PBMC; actives raise or lower the signal. In a few lines: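 Bidirectional fit versus DMSO of ELISA-measured M-CSF in co-cultured human umbilical vein endothelial cells and PBMC, sampled 24 h after dosing.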

Read-out in a further test: CD69, CD69 (gene 969)
Briefly: BSK_SAg_CD69: BioMAP Diversity Plus: SAg Assay for CD69 Biomarker Activity (AID 2283089).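 As to AC50: cell surface CD69 protein quantified by ELISA with fluorescence detection.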 The note with it: primary human HUVEC with PBMC; actives raise or lower the signal. In a few lines:
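Endothelial/PBMC co-culture; chemical added; 24 h incubation; CD69 ELISA with fluorescence detection; bidirectional fit vs DMSO.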

In test [14] the target is Hepatocyte nuclear factor 6 (Homo sapiens) (UniProt Q9UBC0). In words: ATG_HNF6_CIS: Attagene CIS-FACTORIAL HepG2 Assay for human Hepatocyte Nuclear Factor 6 (HNF6) (AID 2282952). The note with it: HepG2 Attagene cis-factorial HNF6 reporter transcription; actives raise or lower the signal. A digest of the protocol:
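Twenty-four-hour chemical treatment of reporter-transfected HepG2 cells precedes RNA isolation, DNase-treated reverse transcription and PCR of reporter sequences. Labelled fragments are sized by capillary electrophoresis and fitted bidirectionally versus DMSO.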

Test [15] can be described thus: ATG_VDRE_CIS: Attagene CIS-FACTORIAL HepG2 Assay for human Vitamin D Receptor Element (VDRE) (AID 2282968). The note with it: HepG2 VDRE cis-reporter transcription, actives raise or lower the signal. In a few lines: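 Transient MRTU transfection of HepG2, 24 h compound exposure. Readout: reporter transcripts via RT-PCR and capillary electrophoresis, fluorescence. Bidirectional fit vs DMSO.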

Test [16] deals with human Peroxisome Proliferator-activated Receptor alpha (PPARa), PPARA (gene 5465) (UniProt Q07869). In words: ATG_PPARa_TRANS: Attagene TRANS-FACTORIAL HepG2 Assay for human Peroxisome Proliferator-activated Receptor alpha (PPARa) (AID 2283001; active = hit-call score of the fitted dose curve at least 0.9, where 1 is the maximum;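 as to AC50: potency for gain of reporter signal over DMSO so agonist or activator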). A digest of the protocol:
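Transient HepG2 transfection, GAL4-UAS reporters, NR-Gal4 chimeras; 24 h compound exposure. Readout: reporter transcripts by RT-PCR, 6-FAM primer extension, HpaI digest, capillary electrophoresis. Positive direction vs DMSO baseline.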

For test [17], the target named is Retinoic acid receptor RXR-alpha (Homo sapiens) (UniProt P19793). Briefly: ATG_RXRa_TRANS: Attagene TRANS-FACTORIAL HepG2 Assay for human Retinoid X Receptor alpha (RXRa) (AID 2283012; active = hit-call score of the fitted dose curve at least 0.9, where 1 is the maximum). In a few lines:
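Read-out: fluorescent reporter-transcript fragments quantified by capillary electrophoresis after RT-PCR. Transiently transfected HepG2 cells carrying GAL4-UAS reporters and NR-GAL4 chimeras were exposed to chemical for 24 h; activity scored as increase over DMSO.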

Test [18] is described as follows: ATG_TGFb_CIS: Attagene CIS-FACTORIAL HepG2 Assay for human Transforming Growth Factor (TGF) (AID 2282967). Particulars: HepG2 Attagene CIS TGFb reporter, mRNA transcription; actives raise or lower the signal. In a few lines: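 HepG2 cells transiently transfected with cis-promoter-driven multiplexed reporter units; 24 h compound exposure. Reporter mRNA measured by RT-PCR, 6-FAM labeling, HpaI digestion and capillary electrophoresis; bidirectional fit versus DMSO baseline.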

Test [19] is described as follows: ATG_M_06_TRANS: Attagene TRANS-FACTORIAL HepG2 Assay for M06 Transcription Factor (Internal Marker) (AID 2282983; active = hit-call score of the fitted dose curve at least 0.9, where 1 is the maximum). Particulars: HepG2 Attagene TRANS M06 internal marker reporter. A digest of the protocol:
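Multi-reporter-transfected HepG2, 24 h treatment; reporter transcripts quantified via RT-PCR, primer-extension labelling and CE. DMSO-normalized gain-of-signal fit.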

Sequence of Hepatocyte nuclear factor 6 (Homo sapiens) (Q9UBC0 whole entry, looked up, the tested form may be a part): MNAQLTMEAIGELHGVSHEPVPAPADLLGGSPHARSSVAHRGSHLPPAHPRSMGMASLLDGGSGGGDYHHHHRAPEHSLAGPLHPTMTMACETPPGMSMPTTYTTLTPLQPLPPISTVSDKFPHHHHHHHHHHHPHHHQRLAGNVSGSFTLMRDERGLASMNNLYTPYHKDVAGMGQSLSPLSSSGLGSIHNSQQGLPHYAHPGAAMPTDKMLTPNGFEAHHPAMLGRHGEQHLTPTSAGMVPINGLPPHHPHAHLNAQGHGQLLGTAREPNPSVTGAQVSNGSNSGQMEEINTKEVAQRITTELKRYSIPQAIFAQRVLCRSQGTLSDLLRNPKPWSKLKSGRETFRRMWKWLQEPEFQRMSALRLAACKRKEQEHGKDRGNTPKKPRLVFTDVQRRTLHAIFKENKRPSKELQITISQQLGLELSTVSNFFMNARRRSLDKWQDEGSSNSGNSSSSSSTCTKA
Sequence of Retinoic acid receptor RXR-alpha (Homo sapiens) (P19793 whole entry, looked up, the tested form may be a part): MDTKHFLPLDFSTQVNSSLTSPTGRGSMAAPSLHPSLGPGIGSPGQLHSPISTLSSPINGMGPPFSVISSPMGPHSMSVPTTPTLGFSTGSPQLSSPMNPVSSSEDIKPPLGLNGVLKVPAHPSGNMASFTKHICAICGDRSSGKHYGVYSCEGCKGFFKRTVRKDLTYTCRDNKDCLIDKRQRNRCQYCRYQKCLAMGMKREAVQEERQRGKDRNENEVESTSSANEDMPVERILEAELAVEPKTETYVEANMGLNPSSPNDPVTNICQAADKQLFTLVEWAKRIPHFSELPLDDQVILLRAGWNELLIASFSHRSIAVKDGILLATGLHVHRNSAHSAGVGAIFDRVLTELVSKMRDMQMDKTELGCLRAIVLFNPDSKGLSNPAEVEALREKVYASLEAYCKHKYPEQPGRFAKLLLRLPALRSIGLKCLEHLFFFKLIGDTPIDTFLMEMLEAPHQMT
Sequence of human Peroxisome Proliferator-activated Receptor alpha (PPARa), PPARA (gene 5465) (Q07869 whole entry, looked up, the tested form may be a part): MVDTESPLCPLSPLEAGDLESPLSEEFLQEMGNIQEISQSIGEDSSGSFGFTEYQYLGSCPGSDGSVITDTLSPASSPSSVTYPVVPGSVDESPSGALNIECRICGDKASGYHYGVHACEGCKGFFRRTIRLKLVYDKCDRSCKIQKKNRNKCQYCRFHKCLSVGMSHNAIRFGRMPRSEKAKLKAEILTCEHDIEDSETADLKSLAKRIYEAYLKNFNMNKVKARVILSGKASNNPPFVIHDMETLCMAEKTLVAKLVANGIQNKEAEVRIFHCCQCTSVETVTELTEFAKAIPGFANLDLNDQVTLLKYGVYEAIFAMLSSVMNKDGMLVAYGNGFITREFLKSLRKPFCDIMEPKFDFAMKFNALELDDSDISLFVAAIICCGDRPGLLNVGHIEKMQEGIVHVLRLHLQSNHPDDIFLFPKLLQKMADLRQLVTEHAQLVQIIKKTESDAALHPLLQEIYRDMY

For the compound `CCC[Si](OC(C)=O)(OC(C)=O)OC(C)=O`, the result in test [1], in test [2], in [3], in test [4], in test [5] and in [6] was inactive. Further, the outcome in [7], in [8], in [9], in [10], in test [11] and in test [12] was inactive. For the same compound, the outcome in [13] is “inactive”; in the test with CD69, CD69 (gene 969), “inactive”.
Consider `COc1cc(CNC(=O)CCCC/C=C/C(C)C)ccc1O`, for which the outcome in test [1], in test [2], in [3], in [4], in test [5] and in test [6] was inactive. For the same compound, the outcome in [7], in test [8], in test [9], in test [10], in test [11] and in test [12] was inactive. Moreover, the outcome in test [13] is “inactive”; with CD69, CD69 (gene 969) it was “inactive”. Also, the AC50 – broadly, the concentration giving half of the maximal activity seen – in the test with CD69, CD69 (gene 969) was 27.1 µM (active).
Take `CN(C)N=Nc1ccccc1`: the compound was called inactive in test [14], in [15], in test [16] and in [17].
Take `COc1ccc2ccccc2c1`: the call in [18], in [19] and in [16] was inactive.
Regarding `CCO[Si](CCCN)(OCC)OCC`, the compound was called inactive in [14], in test [18], in test [15], in test [19], in test [16] and in test [17].
With `CCCc1c(OCCCCc2nn[nH]n2)ccc(C(C)=O)c1O`, the compound was classed as inactive in test [14], in test [18], in [15], in test [19] and in test [17]. For the same compound, the half-maximal activity concentration (AC50) in test [16] is 27.7 µM (active).
With `O=C(C1CCCCC1)N1CC(=O)N2CCc3ccccc3C2C1` (stereo unspecified), the call in [18], in test [19], in [16] and in [17] was inactive. Besides, the AC50 in [15] was 13.7 µM (active).
For `CC[N+](CC)(CC(=O)Nc1c(C)cccc1C)Cc1ccccc1`, the outcome in test [14], in test [18], in test [1], in [2], in test [3] and in test [16] was inactive. The result in test [17], in [4], in test [5], in test [6], in test [7] and in test [8] was inactive. The outcome in test [9] is “inactive”; in [10] it was “inactive”; in test [11], “inactive”; in test [12] it was “inactive”; in test [13], “inactive”; in the test with CD69, CD69 (gene 969) it was “inactive”.
